Source: PubChem BioAssay (EPA / NIEHS)
Records with an inconclusive call do not appear. The source made the active and inactive calls. How the source made its calls, unless noted: active means hit-call score of the fitted dose curve at least 0.9, where 1 is the maximum; inactive means score below 0.9.

Assays:
[1] = ATG_DR4_LXR_CIS: Attagene CIS-FACTORIAL HepG2 Assay for human Liver X Receptor (LXR), DR4 submotif (AID 2282929); details: HepG2 Attagene DR4 cis-reporter, mRNA transcription; actives raise or lower the signal
Method in brief: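 DR4 cis-reporter in HepG2, 24 h exposure. Detection: RT-PCR, 6-FAM labelling, CE fragment analysis. Endpoint fitted bidirectionally, DMSO = baseline.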

[2] = biological target: Aryl hydrocarbon receptor (Homo sapiens) (UniProt P35869); experiment: ATG_Ahr_CIS: Attagene CIS-FACTORIAL HepG2 Assay for human Aryl Hydrocarbon Receptor (Ahr) (AID 2282930); details: HepG2 AhR cis-factorial reporter transcription; actives raise or lower the signal
Chain of Aryl hydrocarbon receptor (Homo sapiens) (P35869 whole entry, looked up): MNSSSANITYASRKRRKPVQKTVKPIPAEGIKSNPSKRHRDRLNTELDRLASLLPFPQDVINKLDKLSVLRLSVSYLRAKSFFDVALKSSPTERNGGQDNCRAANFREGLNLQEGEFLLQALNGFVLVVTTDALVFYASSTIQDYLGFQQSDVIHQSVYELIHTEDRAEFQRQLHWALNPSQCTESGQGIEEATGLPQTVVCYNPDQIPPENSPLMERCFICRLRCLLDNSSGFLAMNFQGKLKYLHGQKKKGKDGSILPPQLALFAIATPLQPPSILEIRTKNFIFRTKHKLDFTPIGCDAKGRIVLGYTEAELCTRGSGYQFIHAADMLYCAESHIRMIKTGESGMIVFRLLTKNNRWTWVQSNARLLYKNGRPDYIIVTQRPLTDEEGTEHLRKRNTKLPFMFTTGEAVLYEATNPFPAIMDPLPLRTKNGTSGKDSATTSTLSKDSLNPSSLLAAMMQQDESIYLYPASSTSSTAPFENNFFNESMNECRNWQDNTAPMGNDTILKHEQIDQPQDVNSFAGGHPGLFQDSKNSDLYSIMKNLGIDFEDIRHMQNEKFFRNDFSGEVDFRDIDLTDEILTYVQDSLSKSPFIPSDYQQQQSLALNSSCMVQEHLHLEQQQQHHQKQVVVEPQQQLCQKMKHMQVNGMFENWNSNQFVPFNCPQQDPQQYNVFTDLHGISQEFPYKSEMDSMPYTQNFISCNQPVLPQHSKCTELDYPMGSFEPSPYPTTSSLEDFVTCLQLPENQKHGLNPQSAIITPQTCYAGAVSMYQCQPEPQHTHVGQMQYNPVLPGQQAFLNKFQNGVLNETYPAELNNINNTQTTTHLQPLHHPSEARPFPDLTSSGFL
Method in brief: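 Transient MRTU transfection of HepG2 → 24 h compound exposure → total RNA, oligo(dT) RT → PCR, 6-FAM extension, HpaI cut → CE fluorescence. DMSO = baseline; bidirectional curve fit.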

[3] = ATG_GLI_CIS: Attagene CIS-FACTORIAL HepG2 Assay for human Zinc Finger Protein GLI1 (AID 2282945); details: HepG2, Attagene cis-factorial reporter mRNA, GLI element; actives raise or lower the signal
Method in brief: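 Bidirectional curve fits relative to DMSO, using reporter mRNA levels from RT-PCR plus capillary electrophoresis. Cells were HepG2 transiently carrying cis-regulated reporter constructs, harvested 24 h after dosing.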

[4] = ATG_GRE_CIS: Attagene CIS-FACTORIAL HepG2 Assay for human Glucocorticoid Response Elements (GRE) (AID 2282947); details: HepG2 GRE cis-reporter, Attagene multiplex mRNA; actives raise or lower the signal
Method in brief: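 Multiplexed cis-reporter mRNA induction, HepG2, 24 h post-dose. RT-PCR, FAM-labelled, HpaI-digested amplicons by CE. Bidirectional fit vs DMSO.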

[5] = ATG_PBREM_CIS: Attagene CIS-FACTORIAL HepG2 Assay for human Phenobarbital-responsive Enhancer Module (PBREM) (AID 2282955); details: HepG2 PBREM cis-reporter, Attagene multiplexed transcription; actives raise or lower the signal
Method in brief: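 Transfected liver-derived HepG2 cells exposed 24 h; PBREM reporter transcript quantified via RT-PCR and capillary electrophoresis, with activity in either direction referenced to DMSO.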

[6] = ATG_PXRE_CIS: Attagene CIS-FACTORIAL HepG2 Assay for human Pregnane X Receptor Element (PXRE) (AID 2282957); details: HepG2 Attagene CIS-FACTORIAL PXRE reporter, mRNA; actives raise or lower the signal
Method in brief: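 Using HepG2 transfected with multiple reporter transcription units, endogenous factor-driven transcription was scored as reporter mRNA after 24 h exposure.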

[7] = ATG_PPRE_CIS: Attagene CIS-FACTORIAL HepG2 Assay for human Peroxisome Proliferator-activated Response Element (PPRE) (AID 2282958); details: HepG2 PPRE cis-element reporter, Attagene transcription factor profiling; actives raise or lower the signal
Method in brief: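 Measured endpoint: PPRE-controlled reporter mRNA, detected by RT-PCR and capillary electrophoresis fluorescence, from transiently transfected HepG2 cells 24 h after dosing. Curves fitted in both directions using DMSO baseline.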

[8] = ATG_TCF_b_cat_CIS: Attagene CIS-FACTORIAL HepG2 Assay for human T-Cell-Factor with beta-catenin (TCF/b-cat) (AID 2282965); details: HepG2 TCF/beta-catenin cis-reporter transcription, actives raise or lower the signal
Method in brief: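 Endogenous transcription factor activity is captured through cis-promoter reporter constructs transiently introduced into human HepG2 liver cells. Induced reporter mRNA is measured after 24 h and fitted bidirectionally relative to DMSO.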

[9] = biological target: X-box-binding protein 1 (Homo sapiens) (UniProt P17861); experiment: ATG_Xbp1_CIS: Attagene CIS-FACTORIAL HepG2 Assay for human X-box Binding Protein 1 (XBP1) (AID 2282972); details: HepG2 XBP1 cis-element reporter, Attagene multiplex; actives raise or lower the signal
Chain of X-box-binding protein 1 (Homo sapiens) (P17861 whole entry, looked up): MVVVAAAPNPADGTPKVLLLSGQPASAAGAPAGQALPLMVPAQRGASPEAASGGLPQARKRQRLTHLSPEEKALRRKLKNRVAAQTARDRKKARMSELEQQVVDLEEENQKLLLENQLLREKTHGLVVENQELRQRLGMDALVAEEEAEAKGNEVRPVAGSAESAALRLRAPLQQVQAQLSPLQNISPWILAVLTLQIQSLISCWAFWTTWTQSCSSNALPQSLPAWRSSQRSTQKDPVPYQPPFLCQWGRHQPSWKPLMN
Method in brief: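 Changes in reporter transcript abundance, read by RT-PCR and capillary electrophoresis, reflect endogenous transcription factor activity. Transfected HepG2 cells received compound for 24 hours; DMSO defined baseline for bidirectional analysis.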

[10] = ATG_M_06_TRANS: Attagene TRANS-FACTORIAL HepG2 Assay for M06 Transcription Factor (Internal Marker) (AID 2282983; active means hit-call score of the fitted dose curve at least 0.9, where 1 is the maximum;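 further: reporter transcript level by RT-PCR then capillary electrophoresis fluorescence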); details: HepG2 Attagene TRANS M06 internal marker reporter
Method in brief: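 Background control endpoint: reporter mRNA from transiently transfected HepG2 after 24 h dosing, detected by RT-PCR with capillary electrophoresis fluorescence. Analysed for gain versus DMSO.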

[11] = biological target: Nuclear receptor subfamily 4 group A member 2 (Homo sapiens) (UniProt P43354); experiment: ATG_NURR1_TRANS: Attagene TRANS-FACTORIAL HepG2 Assay for human Nuclear Receptor Related Protein 1 (NURR1) (AID 2282985; active means hit-call score of the fitted dose curve at least 0.9, where 1 is the maximum); details: HepG2 Attagene TRANS reporter, mRNA readout
Chain of Nuclear receptor subfamily 4 group A member 2 (Homo sapiens) (P43354 whole entry, looked up, the tested form may be a part): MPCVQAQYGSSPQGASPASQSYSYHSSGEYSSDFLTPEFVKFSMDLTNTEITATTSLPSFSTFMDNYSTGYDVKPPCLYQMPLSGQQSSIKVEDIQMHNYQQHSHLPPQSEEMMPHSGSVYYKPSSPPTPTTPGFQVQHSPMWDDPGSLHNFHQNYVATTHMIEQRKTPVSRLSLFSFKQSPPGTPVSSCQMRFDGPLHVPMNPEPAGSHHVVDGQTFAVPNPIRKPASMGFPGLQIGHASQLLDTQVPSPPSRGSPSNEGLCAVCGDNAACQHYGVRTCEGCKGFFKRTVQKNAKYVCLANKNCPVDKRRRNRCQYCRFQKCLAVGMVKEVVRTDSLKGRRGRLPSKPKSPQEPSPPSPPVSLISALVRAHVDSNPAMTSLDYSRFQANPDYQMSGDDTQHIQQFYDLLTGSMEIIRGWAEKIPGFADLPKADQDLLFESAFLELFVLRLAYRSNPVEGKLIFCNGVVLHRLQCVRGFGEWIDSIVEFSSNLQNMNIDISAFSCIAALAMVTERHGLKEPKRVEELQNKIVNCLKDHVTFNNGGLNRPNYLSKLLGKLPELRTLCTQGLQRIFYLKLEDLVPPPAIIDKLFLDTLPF
Method in brief: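 Measures transcriptional activation by an exogenous NR-Gal4 chimera in transfected HepG2 liver cells. After 24 h, reporter RNA is reverse-transcribed, amplified and resolved by capillary electrophoresis; DMSO defines baseline.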

[12] = biological target: human Peroxisome Proliferator-activated Receptor alpha (PPARa), PPARA (gene 5465) (UniProt Q07869); experiment: ATG_PPARa_TRANS: Attagene TRANS-FACTORIAL HepG2 Assay for human Peroxisome Proliferator-activated Receptor alpha (PPARa) (AID 2283001; active means hit-call score of the fitted dose curve at least 0.9, where 1 is the maximum;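 on AC50: potency for gain of reporter signal over DMSO so agonist or activator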)
Chain of human Peroxisome Proliferator-activated Receptor alpha (PPARa), PPARA (gene 5465) (Q07869 whole entry, looked up, the tested form may be a part): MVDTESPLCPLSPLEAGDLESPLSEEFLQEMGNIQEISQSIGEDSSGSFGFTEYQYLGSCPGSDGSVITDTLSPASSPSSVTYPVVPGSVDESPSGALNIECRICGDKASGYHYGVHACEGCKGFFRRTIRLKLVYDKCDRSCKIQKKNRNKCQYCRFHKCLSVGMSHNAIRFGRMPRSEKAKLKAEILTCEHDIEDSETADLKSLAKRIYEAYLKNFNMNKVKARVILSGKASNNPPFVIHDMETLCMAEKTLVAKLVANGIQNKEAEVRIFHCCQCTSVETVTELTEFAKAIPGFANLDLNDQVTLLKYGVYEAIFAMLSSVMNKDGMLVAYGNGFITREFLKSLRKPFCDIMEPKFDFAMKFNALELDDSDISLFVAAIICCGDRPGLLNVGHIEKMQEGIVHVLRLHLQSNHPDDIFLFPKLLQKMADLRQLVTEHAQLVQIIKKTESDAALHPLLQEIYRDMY
Method in brief: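 Transfected HepG2 cells treated with test chemical for 24 h. RNA isolated, reverse-transcribed with oligo(dT), PCR-amplified, FAM-labelled and HpaI-digested. Fragments sized by capillary electrophoresis; gain-of-signal fit relative to DMSO.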

[13] = biological target: Nuclear receptor subfamily 1 group I member 2 (Homo sapiens) (UniProt O75469); experiment: ATG_PXR_TRANS: Attagene TRANS-FACTORIAL HepG2 Assay for human Pregnane X Receptor (PXR) (AID 2283008; active means hit-call score of the fitted dose curve at least 0.9, where 1 is the maximum)
Chain of Nuclear receptor subfamily 1 group I member 2 (Homo sapiens) (O75469 whole entry, looked up, the tested form may be a part): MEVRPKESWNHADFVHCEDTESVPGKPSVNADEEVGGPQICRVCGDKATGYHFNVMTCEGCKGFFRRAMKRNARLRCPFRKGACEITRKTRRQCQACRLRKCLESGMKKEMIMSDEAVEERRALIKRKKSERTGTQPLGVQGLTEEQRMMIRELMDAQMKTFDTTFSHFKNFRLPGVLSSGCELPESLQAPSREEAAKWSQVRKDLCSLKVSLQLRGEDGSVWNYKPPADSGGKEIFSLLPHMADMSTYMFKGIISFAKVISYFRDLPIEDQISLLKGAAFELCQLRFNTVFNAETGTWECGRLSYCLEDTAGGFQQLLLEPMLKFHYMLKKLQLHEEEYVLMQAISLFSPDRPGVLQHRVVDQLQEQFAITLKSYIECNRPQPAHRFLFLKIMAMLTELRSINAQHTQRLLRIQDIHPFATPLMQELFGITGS
Method in brief: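 Multiplexed TRANS reporter panel in HepG2; this component tracks PXR-Gal4-driven reporter mRNA after 24 h dosing, measured by RT-PCR with capillary electrophoresis fluorescence, fitted against DMSO.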

[14] = biological target: Retinoic acid receptor RXR-alpha (Homo sapiens) (UniProt P19793); experiment: ATG_RXRa_TRANS: Attagene TRANS-FACTORIAL HepG2 Assay for human Retinoid X Receptor alpha (RXRa) (AID 2283012; active means hit-call score of the fitted dose curve at least 0.9, where 1 is the maximum)
Chain of Retinoic acid receptor RXR-alpha (Homo sapiens) (P19793 whole entry, looked up, the tested form may be a part): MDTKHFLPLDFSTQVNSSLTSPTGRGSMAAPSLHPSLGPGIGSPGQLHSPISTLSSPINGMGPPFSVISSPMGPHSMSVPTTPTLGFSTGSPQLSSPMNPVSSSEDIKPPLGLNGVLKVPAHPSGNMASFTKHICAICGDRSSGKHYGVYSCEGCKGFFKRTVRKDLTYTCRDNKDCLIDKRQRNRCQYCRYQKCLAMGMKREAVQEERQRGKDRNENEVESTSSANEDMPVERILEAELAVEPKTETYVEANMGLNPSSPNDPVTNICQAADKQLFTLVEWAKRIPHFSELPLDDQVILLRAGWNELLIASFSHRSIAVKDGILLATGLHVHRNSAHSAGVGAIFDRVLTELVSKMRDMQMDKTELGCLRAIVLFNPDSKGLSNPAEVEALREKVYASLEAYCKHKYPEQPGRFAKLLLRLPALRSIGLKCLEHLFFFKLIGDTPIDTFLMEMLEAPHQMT
Method in brief: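 Read-out: fluorescent reporter-transcript fragments quantified by capillary electrophoresis after RT-PCR. Transiently transfected HepG2 cells carrying GAL4-UAS reporters and NR-GAL4 chimeras were exposed to chemical for 24 h; activity scored as increase over DMSO.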

[15] = biological target: human Retinoid X Receptor beta (RXRb), RXRB (gene 6257) (UniProt P28702); experiment: ATG_RXRb_TRANS: Attagene TRANS-FACTORIAL HepG2 Assay for human Retinoid X Receptor beta (RXRb) (AID 2283013; active means hit-call score of the fitted dose curve at least 0.9, where 1 is the maximum)
Chain of human Retinoid X Receptor beta (RXRb), RXRB (gene 6257) (P28702 whole entry, looked up, the tested form may be a part): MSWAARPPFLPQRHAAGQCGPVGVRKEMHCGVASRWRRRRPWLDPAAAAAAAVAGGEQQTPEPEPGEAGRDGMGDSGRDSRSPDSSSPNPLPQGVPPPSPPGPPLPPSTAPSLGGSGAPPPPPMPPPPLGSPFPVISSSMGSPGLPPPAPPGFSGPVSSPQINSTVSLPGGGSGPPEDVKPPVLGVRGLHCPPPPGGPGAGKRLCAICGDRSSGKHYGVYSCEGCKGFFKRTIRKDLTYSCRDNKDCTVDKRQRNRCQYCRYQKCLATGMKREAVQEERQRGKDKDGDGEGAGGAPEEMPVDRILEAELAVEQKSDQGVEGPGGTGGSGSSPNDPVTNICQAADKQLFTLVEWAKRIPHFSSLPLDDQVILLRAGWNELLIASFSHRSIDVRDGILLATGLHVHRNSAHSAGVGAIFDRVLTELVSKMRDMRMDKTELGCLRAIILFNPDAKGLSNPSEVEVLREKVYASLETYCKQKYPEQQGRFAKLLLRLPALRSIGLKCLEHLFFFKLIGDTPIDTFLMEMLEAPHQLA
Method in brief: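 Read-out: reporter mRNA induction via RT-PCR plus capillary electrophoresis fluorescence, analysed as signal increase relative to DMSO. Cells were human HepG2, transiently transfected with GAL4-UAS reporter constructs and chimeric receptor-Gal4 fusions, dosed for 24 h.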

[16] = ATG_SREBP_CIS: Attagene CIS-FACTORIAL HepG2 Assay for human Sterol Regulatory Element Binding (SREBP) (AID 2282962); details: HepG2 Attagene cis-factorial SREBP reporter, mRNA; actives raise or lower the signal
Method in brief: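 In this cis-format assay, HepG2 liver cells express reporters controlled by promoter elements responsive to native transcription factors. Exposure lasts 24 h; reporter mRNA fluorescence from capillary electrophoresis gives the signal, fitted bidirectionally against DMSO.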

[17] = ATG_M_19_TRANS: Attagene TRANS-FACTORIAL HepG2 Assay for M19 Transcription Factor (Internal Marker) (AID 2282974; active means hit-call score of the fitted dose curve at least 0.9, where 1 is the maximum); details: HepG2 Attagene TRANS-FACTORIAL M19 internal marker reporter
Method in brief: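 Using RT-PCR and capillary electrophoresis, reporter mRNA from transiently transfected human HepG2 cells was quantified following 24 h exposure; activity was fitted in the positive direction against DMSO.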

[18] = ATG_GAL4_TRANS: Attagene TRANS-FACTORIAL HepG2 Assay for GAL4 (Internal Marker) (AID 2282976; active means hit-call score of the fitted dose curve at least 0.9, where 1 is the maximum); details: HepG2 Attagene TRANS GAL4 internal marker reporter
Method in brief: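 First, HepG2 cells were transfected with reporter units under GAL4-UAS control. Next, they were treated with chemical for 24 h. Finally, RNA was reverse-transcribed, PCR-amplified, FAM-labelled and resolved by capillary electrophoresis, with induction scored against DMSO.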

[19] = biological target: Myc proto-oncogene protein (Homo sapiens) (UniProt P01106); experiment: ATG_Myc_CIS: Attagene CIS-FACTORIAL HepG2 Assay for human Myelocytomatosis (Myc) Proto-Oncogene Transcription Factor (AID 2282990); details: HepG2, Attagene cis-reporter transcription factor activity; actives raise or lower the signal
Chain of Myc proto-oncogene protein (Homo sapiens) (P01106 whole entry, looked up): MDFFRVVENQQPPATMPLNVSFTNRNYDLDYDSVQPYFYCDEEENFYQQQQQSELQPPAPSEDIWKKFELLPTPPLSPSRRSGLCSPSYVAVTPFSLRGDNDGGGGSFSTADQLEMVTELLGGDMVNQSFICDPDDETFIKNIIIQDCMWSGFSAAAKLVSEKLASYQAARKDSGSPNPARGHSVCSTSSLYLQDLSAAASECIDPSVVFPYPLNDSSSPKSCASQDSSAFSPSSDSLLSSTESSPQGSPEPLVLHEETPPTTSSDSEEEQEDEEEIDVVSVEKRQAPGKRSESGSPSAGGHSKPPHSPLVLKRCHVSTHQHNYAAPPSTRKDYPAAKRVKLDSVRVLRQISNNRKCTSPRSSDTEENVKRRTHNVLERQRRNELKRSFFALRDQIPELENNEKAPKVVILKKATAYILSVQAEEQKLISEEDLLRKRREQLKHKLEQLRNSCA
Method in brief: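 HepG2, transient MRTU transfection (cis promoters, endogenous TFs); 24 h dosing; TriZol RNA → oligo(dT) RT → PCR → 6-FAM primer extension → HpaI cut → CE. Bidirectional fit vs DMSO.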

[20] = TOX21_p53_BLA_p5_viability: Viability Assessment in the Tox21 HCT-116 p53 Agonism Beta-lactamase Assay, Phase 5 (AID 2283600; active means hit-call score of the fitted dose curve at least 0.9, where 1 is the maximum)
Method in brief: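 Workflow: seed 4000 cells per well, wait 5 h, add compounds (DMSO, 217-fold dilution), incubate 16 h, load CCF4-AM 2 h, add CellTiter-Glo, read luminescence after 30 min.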

Measured: AC50

C[C@]12CC[C@H](O)C[C@H]1CC[C@@H]1[C@@H]2C[C@@H](O)[C@]2(C)[C@@H](C3=CC(=O)OC3)CC[C@]12O
inactive: [1] | [2] | [3] | [5] | [7] | [8] | [10] | [11] | [13] | [14] | [15]
active: [4] 6.51 µM | [6] 1.87 µM | [9] 3.98 µM | [12] 1.78 µM

CC(C)(Cl)Cl
inactive: [1] | [2] | [3] | [4] | [5] | [6] | [7] | [16] | [8] | [9] | [17] | [18] | [19] | [12] | [13] | [20]

CNC(=N[N+](=O)[O-])NCC1CCOC1 (configuration not stated)
inactive: [1] | [2] | [3] | [4] | [5] | [6] | [8] | [9] | [17] | [18] | [10]

CC1(C)CC(=O)CC(C)(C)N1[O]
active: [6] 33.2 µM
inactive: [1] | [2] | [3] | [5] | [7] | [16] | [8] | [9] | [17] | [18] | [11] | [19] | [13] | [20]

O=S(=O)(O)OOS(=O)(=O)O
active: [6] 56.7 µM
inactive: [1] | [2] | [3] | [7] | [16] | [9] | [17] | [10] | [11] | [19] | [15]

O=[N+]([O-])O
inactive: [1] | [2] | [3] | [4] | [6] | [16] | [8] | [17] | [18] | [10] | [19] | [20]

CCOC(=O)NC(=S)Nc1ccccc1NC(=S)NC(=O)OCC
active: [6] 1.68 µM | [13] 0.77 µM
inactive: [1] | [2] | [3] | [4] | [7] | [9] | [10] | [11] | [19] | [12] | [20]

O=C(O)CCCc1ccc(N(CCCl)CCCl)cc1
active: [1] 112 µM | [8] 143 µM
inactive: [2] | [3] | [7] | [16] | [17] | [18] | [10] | [11] | [19] | [12] | [13] | [14] | [15] | [20]

O=C(CCl)c1ccccc1
inactive: [2] | [3] | [6] | [7] | [16] | [8] | [9] | [17] | [10] | [11] | [19] | [13] | [20]
active: [1] 21.1 µM | [4] 8.88 µM | [12] 50.2 µM | [15] 33.4 µM
